Data on 40 molecules can be found in PubChem BioAssay (NCI).

Each structure is given as a SMILES string. About 83,000 compounds went through this panel and 20% of them were active in at least one assay; those are over-represented in the sample as a whole.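 Testing used 96-well plates and a 48-hour single-concentration exposure. Example: -40 means 40% of the starting cells died.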 A number with no mark means an inactive call. Activity calls are given as the source filed them.

This assay relates to HOP-92 NSCLC. Put plainly: NCI-60 one-dose screen, 48 h (100 = growth as untreated, 0 = no growth, -100 = all killed). The note with it: 10 µM. The protocol:
Growth inhibition of the HOP-92 human Non-Small Cell Lung tumor cell line is measured as a screen for anti-cancer activity. Cells are grown in 96 well plates and exposed to the test compound for 48 hours. Compounds are tested at a single concentration, which is 10^-5 M for most compounds. The reported endpoint is percent growth (GI% or GIPRCNT), where numbers from 0 - 100% represent growth inhibition, and numbers from -100% - 0 represent cell death. For example, a value of 40 represents 60% growth inhibition. A value of 0 means no net growth occurred over the course of the experiment. A value of -40 indicates 40% of cells at the beginning of the experiment died by the end of the experiment. A value of -100 means all cells are dead at the end of the experiment.
NCI-60 Human Tumor Cell Lines Screen was performed using the standard one-dose NCI protocol, which is described in more detail at https://dtp.cancer.gov/discovery_development/nci-60/default.htm.
Compounds with GIPRCNT values below 10 were considered active. Activity score was based on GIPRCNT using the following formula: […]
Score is 0 for GIPRCNT values of 100 or above, 50 for GIPRCNT values of 0, and 100 for GIPRCNT values of -100.
As for `C[C@H]1[C@@H](Oc2ccc(-c3cn(-c4ccnc5cc(Cl)ccc45)nn3)cc2)O[C@@H]2OC3(C)CC[C@H]4[C@H](C)CC[C@@H]1[C@@]24OO3`, the growth was 29.4%.

For the molecule `O=C(NC([Se])=NC1CCCCC1)c1ccc2c(c1)OCO2`, the growth is 118%.

Consider `COc1cc2cc(C(=O)N3C[C@@H](CCl)c4c3cc(OC(=O)N3CCN(C)[C@@H]5CSSC[C@H]53)c3ccccc43)[nH]c2c(OC)c1OC`, for which the growth was -40.2% (active).

As to `CC(=O)Oc1ccccc1C(=O)NC([Se])=NC1CCCCC1`, the growth was 32%.

As to `C#CCCCN(CCNc1ccnc2cc(Cl)ccc12)C(=O)CCC(=O)O[C@@H]1O[C@@H]2OC3(C)CC[C@H]4[C@H](C)CC[C@@H]([C@H]1C)[C@@]24OO3`, the growth was 27.3%.

For the molecule `C=CC[Se]C(=O)c1ccc(C(=O)[Se]CC=C)s1`, the growth is -29.9% (active).

With `O=C(/C=C/c1ccccc1)c1nc2ccccc2n1Cc1ccc(Br)cc1`, the growth is -54% (active).

Consider `N#C[Se]CC(=O)Nc1cccc(C(F)(F)F)c1`, for which the growth was -69.3% (active).

Consider `CC[C@]12C=CCN3CC[C@@]4(c5ccc(OC)cc5N(C)[C@H]4[C@@](O)(C(=O)OC)[C@@H]1OC(=O)CCCC[P+](C1CCCCC1)(C1CCCCC1)C1CCCCC1)[C@@H]32`, for which the growth was -44.5% (active).

With `COC(=O)CCn1c(-c2ccc(-n3cc(-c4ccc(O[C@H]5O[C@@H]6OC7(C)CC[C@H]8[C@H](C)CC[C@@H]([C@H]5C)[C@@]68OO7)cc4)nn3)cc2)nc2ccccc21`, the growth was 1.85% (active).

For the molecule `COc1cc2cc(C(=O)N3C[C@@H](CCl)c4c3cc(OC(=O)N3CCN(C)[C@@H]5CSSC[C@@H]53)c3ccccc43)[nH]c2c(OC)c1OC`, the growth is -4.54% (active).

For the molecule `CC12OOC(C)(OO1)C2CCC(=O)OCCNc1ccnc2cc(Cl)ccc12` (stereo not given), the growth is -27.2% (active).

For the molecule `CC(C)C[C@H](NC(=O)CNC(=O)C[C@H]1O[C@@H]2OC3(C)CC[C@H]4[C@H](C)CC[C@@H]([C@H]1C)[C@@]24OO3)B(O)O`, the growth is -20.1% (active).

Take `CC1=C(CCC=O)C2=C(C)C3(CC3)[C@@](C)(O)C(=O)C2=C1`: the growth is -64.3% (active).

For the molecule `O=C(/C=C/c1ccccc1)c1nc2ccccc2n1Cc1ccc(F)cc1`, the growth is -28.4% (active).

On to `CC1=C(C=O)C2=C(C)C3(CC3)[C@@](C)(O)C(=O)C2=C1`, for which the growth was 18.5%.

Take `O=C(NCCCCC(c1ccc(F)cc1)c1ccc(F)cc1)Nc1ccc([N+](=O)[O-])c(C(F)(F)F)c1`: the growth was -36.2% (active).

As to `O=C(/C=C/c1ccc(F)cc1)c1nc2ccccc2n1Cc1ccc(Br)cc1`, the growth was -51.5% (active).

As to `O=C(/C=C/c1cccc(Br)c1)c1nc2ccccc2n1Cc1ccc(F)cc1`, the growth was 19.3%.

Take `CCOP(=O)(OCC)C(NC(C)=O)C(=O)SCCN` (stereo not given): the growth was 108%.

On to `COc1ccc(/C=C/C(=O)c2nc3ccccc3n2Cc2ccc(Br)cc2)cc1`, for which the growth was 64.2%.

For `O=C(/C=C/c1ccccc1Cl)c1nc2ccccc2n1Cc1ccc(F)cc1`, the growth is -65.4% (active).

As to `C[C@H]1[C@@H](CC(=O)N[C@@H](Cc2coc3ccccc23)B(O)O)O[C@@H]2OC3(C)CC[C@H]4[C@H](C)CC[C@@H]1[C@@]24OO3`, the growth is -68.6% (active).

For `C#CC[Se]C(=O)c1ccc(C(=O)[Se]CC#C)s1`, the growth was 157%.

As for `Cc1ccc2[nH]c(=S)n(-c3ccc(F)cc3)c(=O)c2c1`, the growth was 77.2%.

For `CC[C@]12C=CCN3CC[C@@]4(c5ccc(OC)cc5N(C)[C@H]4[C@@](O)(C(=O)OC)[C@@H]1OC(=O)CCC[P+](c1ccc(C)cc1)(c1ccc(C)cc1)c1ccc(C)cc1)[C@@H]32`, the growth was -83.2% (active).

Turning to `CC[C@]12C=CCN3CC[C@@]4(c5ccc(OC)cc5N(C)[C@H]4[C@@](O)(C(=O)OC)[C@@H]1OC(=O)CCCC[P+](c1ccc(C)cc1)(c1ccc(C)cc1)c1ccc(C)cc1)[C@@H]32`, the growth is -77.9% (active).

As for `O=C(/C=C/c1cccc(Br)c1)c1nc2ccccc2n1Cc1ccc(Br)cc1`, the growth was -48.8% (active).

Turning to `CCOC(=O)C1=C(Nc2ccccc2)C(=O)OC12C(=O)Nc1ccccc12` (stereo not given), the growth is 101%.

For the molecule `CC12OOC(C)(OO1)C2CCC(=O)NCCNc1ccnc2cc(Cl)ccc12` (stereo not given), the growth was 111%.

As to `CC(C)N=C([Se])NC(=O)c1cccs1`, the growth is 88.3%.

`COCCOCCOCCOc1ccc(-n2cc(CCCN(CCNc3ccnc4cc(Cl)ccc34)C(=O)CCC(=O)O[C@@H]3O[C@@H]4OC5(C)CC[C@H]6[C@H](C)CC[C@@H]([C@H]3C)[C@@]46OO5)nn2)cc1`: the growth is 19.3%.

`CC[C@]12C=CCN3CC[C@@]4(c5ccc(OC)cc5N(C)[C@H]4[C@@](O)(C(=O)OC)[C@@H]1OC(=O)CCC[P+](c1ccc(F)cc1)(c1ccc(F)cc1)c1ccc(F)cc1)[C@@H]32`: the growth was -6.2% (active).

Consider `O=C(/C=C/c1ccc(Cl)cc1)c1nc2ccccc2n1Cc1ccc(Br)cc1`, for which the growth is 40.2%.

For `C[C@H]1[C@H](OC(=O)CCC(=O)N(CCCc2cn(-c3ccc(CN4CCOCC4)cc3)nn2)CCNc2ccnc3cc(Cl)ccc23)O[C@@H]2OC3(C)CC[C@H]4[C@H](C)CC[C@@H]1[C@@]24OO3`, the growth is -9.61% (active).

In the case of `C[C@H]1[C@H](OC(=O)CCC(=O)N(CCCc2cn(-c3ccc([N+](=O)[O-])cc3)nn2)CCNc2ccnc3cc(Cl)ccc23)O[C@@H]2OC3(C)CC[C@H]4[C@H](C)CC[C@@H]1[C@@]24OO3`, the growth is 24.9%.

Consider `COP(=O)(CC(F)(F)C(F)(F)F)OC`, for which the growth is -29.8% (active).

Turning to `COc1cc(OC)c(/C=C/C(=O)c2nc3ccccc3n2Cc2ccc(F)cc2)c(OC)c1`, the growth is 50.2%.

As to `CCOP(=O)(CC(F)(F)C(F)(F)F)OCC`, the growth was -7.91% (active).

On to `C=CC[Se]C(=O)c1cncc(C(=O)[Se]CC=C)c1`, for which the growth is -18% (active).
